APP 5'UTR act: APP 5'UTR luciferase reporter activation. SH-SY5Y APP 5'UTR luciferase reporter, luminescence; zero percent = DMSO vehicle wells. activation, % at 2 µM. 1% of 190,000 active. AID 1276;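 active = activation above a set limit, based on mean plus 3 SD of controls, cut at about 140% in these data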
Hsp70 act: switches on Hsp70 transcription | 0.04% of 200,000 active | HeLa Hsp70 promoter luciferase reporter, luminescence; scaled: vehicle 0, proteasome-inhibitor control 100% | activation, % at 10 µM;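 active = activation above the mean across all tested compounds plus 3 SD, cutoff set per campaign, cut at about 5.5% in these data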;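 note: 100% = MG132 at 30 µM as the positive control and 0% = DMSO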
NF-kB expr up: raises NF-kB expression in human neuronal cells | NF-kB reporter expression; active compounds read high | fold change at 12.5 µM | 1.6% of 190,000 active; in the data active = fold change above about 3.3
STAT1 act: increases IFN-gamma driven STAT1 reporter signal. NIH 3T3 STAT1-luciferase reporter, luminescence; 100% = IFN-gamma alone, no compound. activation (% of control), % at 5.5 µM. 2.6% of 200,000 active. AID 932;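 active = activation above the screen-wide mean activation plus 3 SD, cut at about 130% in these data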;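 note: raw ratio to IFN-gamma control signal so 100% means no change and 0% no light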
APP 5UTR inh: APP translation inhibition | SH-SY5Y APP 5'UTR-luciferase reporter, luminescence | inhibition, % at 2 µM | 0.82% of 190,000 active;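 active = inhibition above a set limit, derived from the sample mean plus 3 SD, cut at about 45% in these data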
Wee1 stabilizer: inhibitors of human Wee1 degradation | P30291 | HeLa Luc-Wee1K328M stability, luciferase luminescence; 100% = proteasome inhibitor MG132 effect | reporter increase, % at 5 µM | 1.2% of 220,000 active | AID 1321;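 active = activation above the mean of all tested compounds plus 3 SD, set per screening run, cut at about 8.8% in these data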;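 note: cells exposed to compound for 20 h before luminescence read; 0% = DMSO alone and 100% = MG132 at 30 µM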
Target sequence (P30291 whole entry K328M): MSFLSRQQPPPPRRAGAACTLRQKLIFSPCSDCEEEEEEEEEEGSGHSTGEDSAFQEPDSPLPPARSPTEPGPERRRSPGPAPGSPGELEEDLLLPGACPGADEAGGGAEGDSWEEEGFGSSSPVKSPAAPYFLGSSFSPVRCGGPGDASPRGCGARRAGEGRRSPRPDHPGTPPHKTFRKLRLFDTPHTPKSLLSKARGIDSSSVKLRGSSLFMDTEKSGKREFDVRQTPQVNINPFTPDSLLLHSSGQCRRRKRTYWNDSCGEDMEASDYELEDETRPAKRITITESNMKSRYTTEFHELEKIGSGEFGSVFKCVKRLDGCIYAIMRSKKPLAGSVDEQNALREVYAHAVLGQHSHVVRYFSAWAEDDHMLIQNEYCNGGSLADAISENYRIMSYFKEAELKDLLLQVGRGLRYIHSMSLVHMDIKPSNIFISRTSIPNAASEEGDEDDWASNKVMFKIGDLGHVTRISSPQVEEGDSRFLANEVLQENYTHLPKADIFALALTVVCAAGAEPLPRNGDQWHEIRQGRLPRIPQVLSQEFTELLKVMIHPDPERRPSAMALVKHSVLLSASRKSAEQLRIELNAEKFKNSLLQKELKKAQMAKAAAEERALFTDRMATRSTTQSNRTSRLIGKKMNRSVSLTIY
* marks the source's active call; other numbers are inactive results; · = not tested or not shown. A selection: hits, their analogues and other compounds. The true share with any hit is near 4.8%.

SMILES	APP 5'UTR act	Hsp70 act	NF-kB expr up	STAT1 act	APP 5UTR inh	Wee1 stabilizer
O=C(NCCc1ccccc1)c1ccncc1	33	0	2.2	130*	-33	11*
CC(C)=CC(=O)Nc1ccc(Cl)cc1	184*	0	3.3*	132*	-184	0
O=C(CNc1ccccc1OC(F)F)N1CCc2ccccc21	92	0	3.2	143*	-92	7
CS(=O)(=O)c1ccc(C(=O)NC2CCCCC2)cc1	-2	0	1	100	2	-1
CC(C)CNC(=S)NC(=O)c1ccc([N+](=O)[O-])cc1	22	0	1.4	88	-22	0
Cc1onc(-c2ccccc2)c1C(=O)Nc1ccccc1N1CCOCC1	9	0	0.99	99	-9	-2
CN(C)c1nc(Oc2ccc(C(=O)OCC(=O)Nc3ccccc3)cc2)nc(N(C)C)n1	0	0	0.98	95	0	9.1*
COCCCNCCOc1ccc(C(C)(C)c2ccccc2)cc1	30	0	0.93	95	-30	9.7*
Cc1ccc2c(c1)c1nnc(SCC(=O)N3CCCc4ccccc43)nc1n2CC(=O)O	10	0	1	91	-10	5
O=C(Nc1ccc(F)cc1F)c1csc(-c2ccncc2)n1	21	0	1	112	-21	-1
Cc1nc2c(sc3nc4c(cc32)COC(C)(C)C4)c(=O)n1CC(=O)NCc1ccco1	5	1	2.5	131*	-5	9.3*
CCCCC(=O)Nc1cc(NC(=O)CCCC)cc(C(=O)O)c1	1	0	1.1	101	-1	5
Cc1cc(C)cc(NC(=O)/C=C/c2ccc([N+](=O)[O-])s2)c1	-53	0	1.1	88	53*	1
CCn1c(=O)c(C(=O)Nc2ccccc2C)c(O)c2ccccc21	65	0	1.3	106	-65	0
O=[N+]([O-])c1cc(CN2CCCC2)c2cccnc2c1O	-3	0	1.1	103	3	0
O=C1NC(=O)c2cc(NC(=O)C3COc4ccccc4O3)ccc21 (configuration not stated)	-7	0	1.1	97	7	-2
CC(=O)Nc1ccc(Nc2cc(C)nc3c(-c4ccccc4)cnn23)cc1	165*	0	0.76	150*	-165	-3
CCCNC(=O)Cc1c(C)oc2ccccc12	·	·	·	·	·	-3
Cc1ccc(O)c(NC(=O)c2noc3c2CCCCC3)c1	212*	0	9.8*	115	-212	1
O=C(Nc1cc(Cl)cc(Cl)c1)c1coc(=O)c(Br)c1	·	·	·	·	·	14*
Clc1ccc(Cn2nnc(-c3ccccc3)n2)cc1	5	0	1.7	113	-5	1
CC(C)(C)c1ccc(OCC(=O)N/N=C/c2ccsc2)cc1	16	0	1.2	103	-16	9.2*
Cc1nc(-c2ccccc2)sc1-c1ccn[nH]1	164*	0	1.2	122	-164	7
COCCNC(=O)CN(c1cc(C(F)(F)F)ccc1Cl)S(C)(=O)=O	-1	0	1.1	92	1	10*
COc1cc(SC)ccc1C(=O)Nc1ccccn1	·	·	·	·	·	1
SMILES	APP 5'UTR act	Hsp70 act	NF-kB expr up	STAT1 act	APP 5UTR inh	Wee1 stabilizer
COc1ccc(N/C(C)=C/C(=O)c2ccccc2)cc1	23	0	3.4*	118	-23	6
Cc1ccc(/C=C/C(=O)NC2=NCCS2)cc1	180*	0	5.6*	147*	-180	3
S=c1[nH]nc(-c2ccc(Cl)cc2)n1-c1ccc2c(c1)OCCO2	0	0	1.2	94	0	0
c1ccc(-n2nnc3c(N4CCOCC4)ncnc32)cc1	148*	0	2.5	90	-148	2
CCCCS/C(N)=N/N=C/c1ccccc1O	·	0	2.8	109	·	1
Cc1onc(-c2ccccc2)c1C(=O)Nc1cc(C(F)(F)F)ccc1N1CCOCC1	-71	0	1.5	93	70*	2
CCCCc1ccc(NC(=O)c2cnccn2)cc1	174*	0	5.8*	75	-174	-3
c1ccc(-c2cc3n(c2)CCc2ccccc2-3)cc1	48	0	2.9	130*	-48	-2
CCCCCNC(=O)CCc1ccccc1	-3	0	1.1	102	3	0
CCNC(=O)C1CCCN1S(=O)(=O)c1ccc(C)cc1 (configuration not stated)	9	0	0.99	104	-9	0
Cc1ccc(Nc2ncnc3nc[nH]c23)cc1Cl	98	0	3.3*	110	-98	5
O=C(CCSCc1ccccc1F)NCc1cccnc1	3	0	1.5	110	-3	0
CC(C)C(=O)NNC(=O)c1c(O)c2ccccc2[nH]c1=O	·	·	·	·	·	9
CCN(CC)S(=O)(=O)c1cc(C(=O)OCC(=O)Nc2ccc(-c3nc4ccc(C)cc4s3)cc2)ccc1F	143*	1	6*	145*	-143	-1
C/C(Cc1ccccc1)=N\NC(=O)CNC(=O)COc1cccc(C)c1	·	·	·	·	·	2
Cc1ccc(/C=C/C(=O)c2ccccc2O)cc1	·	·	·	·	·	0
COc1cc(OC)c(NC(=O)c2ccccc2F)cc1Cl	0	0	1.3	119	0	-1
OCCC1CN(Cc2nc3ccccc3s2)CCN1C1CCCCC1 (configuration not stated)	-9	0	·	103	8	0
O=C(N1CCC(O)(c2cccnc2)CC1)C12CC3CC(CC(C3)C1)C2	4	0	0.89	96	-4	1
Cc1ccc(NC(=S)NC(=O)c2ccc(F)cc2)cc1S(=O)(=O)Nc1ccccc1Cl	16	0	1.1	93	-16	-3
N/C(=N\OC(=O)c1ccc(F)cc1)c1ccc(Br)cc1	52	0	2	128	-52	-3
COc1ccc(/C=N/Nc2nccnc2Cl)cc1	164*	0	3.2	103	-164	0
CCOC(=O)Nc1nc(-c2ccccc2)c(C(=O)c2ccccc2)s1	-94	0	3.6*	102	94*	1
CC(C)N(Cc1nccn1C)C(=O)CCc1nnc(CCCc2ccccc2)o1	44	0	2.7	137*	-44	0
Clc1ccc(-c2cc(CSc3ccccc3)on2)cc1	·	0	6.2*	136*	·	0

From PubChem
